# Test results published in PubChem BioAssay (NCI).
# This is part of a sample that, as a whole, favours compounds with a hit. Of some 83,000 tested, about 20% had one in any assay.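 Plates (96-well) were seeded with cells, treated with compound at one concentration, and incubated for 48 hours before percent growth was determined.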 A number with no mark means an inactive call. Active and inactive are the calls of the source. How the source made its calls: active means growth percent below 10; inactive means the rest.
# Assays:
# Test in all cases: NCI-60 one-dose screen, 48 h (100 = growth as untreated, 0 = no growth, -100 = all killed)
# Conditions in all cases: 10 µM unless noted
# NCI-H23 lung = system: NCI-H23 lung
# NCI-H226 lung = system: NCI-H226 lung
# NCI-H322M lung = system: NCI-H322M lung
# HOP-62 NSCLC = system: HOP-62 NSCLC
# NCI-H460 lung = system: NCI-H460 lung
# HOP-92 NSCLC = system: HOP-92 NSCLC
# NCI-H522 lung = system: NCI-H522 lung
# A549/ATCC NSCLC = system: A549/ATCC NSCLC
# 786-0 renal = system: 786-0 renal
# COLO 205 colon = system: COLO 205 colon
# DU-145 prostate = system: DU-145 prostate
# K-562 leukemia = system: K-562 leukemia
# MALME-3M melanoma = system: MALME-3M melanoma
# MDA-MB-231 breast = system: MDA-MB-231 breast
# RXF 393 renal = system: RXF 393 renal
# SF-268 CNS = system: SF-268 CNS
# SF-295 CNS = system: SF-295 CNS
# SF-539 CNS = system: SF-539 CNS
# UACC-257 melanoma = system: UACC-257 melanoma
# M14 melanoma = system: M14 melanoma
Compound,growth (NCI-H23 lung),growth (NCI-H226 lung),growth (NCI-H322M lung),growth (HOP-62 NSCLC),growth (NCI-H460 lung),growth (HOP-92 NSCLC),growth (NCI-H522 lung),growth (A549/ATCC NSCLC),growth (786-0 renal),growth (COLO 205 colon),growth (DU-145 prostate),growth (K-562 leukemia),growth (MALME-3M melanoma),growth (MDA-MB-231 breast),growth (RXF 393 renal),growth (SF-268 CNS),growth (SF-295 CNS),growth (SF-539 CNS),growth (UACC-257 melanoma),growth (M14 melanoma)
O=C(Nc1ccccc1)Nc1ccc(C(=O)/C=C/c2ccc(N3CCCC3)cc2)cc1,92.3%,78%,83.2%,63%,78.7%,73.8%,31.7%,75.5%,93.9%,66.6%,94.7%,77.2%,79.1%,56.8%,58.8%,57.6%,73.4%,78.7%,51.4%,101%
COc1ncnc2c(-c3ccccc3)cn(COCc3ccccc3)c12,45.8%,66.5%,86.6%,75.6%,34.1%,-0.37% (active),36.2%,51.1%,60.7%,78.3%,86.6%,29.5%,51.9%,56.9%,70.3%,74.4%,52.6%,84.1%,40%,44.1%
Nc1ccc2c(c1)Cc1cc(NC(=O)C(F)(F)F)ccc1-2,95.9%,93.6%,95.5%,105%,97.8%,101%,90.3%,93.6%,108%,109%,99.2%,108%,108%,71.2%,113%,96.1%,99.8%,97.6%,104%,109%
COc1c(B(O)O)cccc1-c1nc2ccc3[nH]ncc3c2c2c1CCC2,75.5%,68.3%,57.6%,48.7%,47.9%,72.1%,62.7%,60.2%,55.7%,66.2%,63.3%,77.9%,98.4%,40.7%,4.27% (active),65.9%,86.9%,54.7%,111%,65%
CC1(C)CC[C@]2(C(=O)O)CC[C@]3(C)C(=CC[C@@H]4[C@@]5(C)C/C(=C/c6cccnc6)[C@H](O)C(C)(C)[C@@H]5CC[C@]43C)[C@@H]2C1,6.1% [100 µM] (active),-23% [100 µM] (active),-17% [100 µM] (active),-2.51% [100 µM] (active),-16.7% [100 µM] (active),-21.8% [100 µM] (active),-8.98% [100 µM] (active),5.82% [100 µM] (active),5.39% [100 µM] (active),-73% [100 µM] (active),5.35% [100 µM] (active),9.27% [100 µM] (active),-30.1% [100 µM] (active),-24.3% [100 µM] (active),-37.4% [100 µM] (active),22.4% [100 µM],-7.25% [100 µM] (active),-26.8% [100 µM] (active),-8.97% [100 µM] (active),3.32% [100 µM] (active)
Clc1ccccc1/C=N\Nc1ccccn1,84.9%,80.8%,111%,83.8%,99.2%,83.9%,91.7%,93.6%,113%,95.7%,105%,94.8%,110%,83.3%,107%,96.3%,95.7%,98.5%,105%,124%
O=C(Nc1ccc(Oc2ccc(F)cc2)c(Cl)c1)c1cccnn1,62.3%,55%,87.6%,84.2%,76.8%,66.5%,61.8%,65.5%,105%,112%,76.7%,55.5%,105%,88.1%,82.6%,80.4%,73.4%,85.5%,64.3%,114%
O=C(O)c1cn(C2CC2)c2cc(N3CCN(Cc4c(O)ccc5ccccc45)CC3)c(F)cc2c1=O,21.9%,6.89% (active),22%,-41.1% (active),5.64% (active),-8.22% (active),19.7%,-21.9% (active),29.5%,27.1%,3.75% (active),58.4%,10.9%,43.6%,-29.2% (active),47.1%,39.3%,-17.7% (active),35.1%,47.6%
COC(=O)[C@]1(C)CC[C@]2(C)CC[C@]3(C)C(=CC(=O)[C@@H]4[C@@]5(C)CCC(=O)NC(C)(C)[C@@H]5CC[C@]43C)[C@@H]2C1,-77.5% [100 µM] (active),-58.3% [100 µM] (active),29.1% [100 µM],-70.8% [100 µM] (active),-17.2% [100 µM] (active),-85.6% [100 µM] (active),-73.4% [100 µM] (active),9.53% [100 µM] (active),-70.9% [100 µM] (active),-51.2% [100 µM] (active),-24.1% [100 µM] (active),4.37% [100 µM] (active),-76.4% [100 µM] (active),-80.2% [100 µM] (active),-85.5% [100 µM] (active),-55.3% [100 µM] (active),-70.6% [100 µM] (active),-85% [100 µM] (active),-30.3% [100 µM] (active),-39.1% [100 µM] (active)
CCN(CC)CCCNCc1cc(-c2ccccc2)nc2ccccc12,36%,86.5%,102%,44.2%,105%,49.5%,74.7%,87.9%,76.1%,117%,16.6%,24.3%,50.7%,31.3%,77.8%,39.8%,70.2%,32.7%,80%,4.63% (active)
O=C(CCN1CCCCC1)c1ccc2ccccc2c1,103%,92.2%,98.4%,108%,103%,92.8%,93.5%,102%,111%,112%,98.6%,111%,106%,102%,102%,98.2%,99.4%,108%,98.5%,107%
COc1ccc(-c2cc(-c3ccccc3)nc(SCCCCCC(=O)NO)n2)cc1,61.7%,80.3%,74.3%,51.5%,51.9%,40.5%,10.1%,59.3%,88%,38.1%,61.2%,26.4%,21.5%,59.2%,39.2%,98.9%,60.4%,68.1%,36.5%,52%
CCCCCCCCCN(CCCCCCCCC)C(C)C(=O)c1ccc2cc(Br)c3ccccc3c2c1 (stereo not given),77.6%,102%,116%,95.6%,110%,72.8%,96.5%,86.1%,90.4%,81.9%,88.6%,39.2%,118%,68.9%,99.4%,87.1%,100%,81.2%,98.7%,55.7%
CO[C@H]1CC[C@@]2(C)C(=CC[C@H]3[C@@H]4C[C@H](O)C[C@@]4(C)CC[C@@H]32)C1,67.8%,82.4%,91.3%,62.4%,42.9%,35.6%,71.6%,81.9%,61.5%,61.5%,42.1%,20.7%,52.1%,56.2%,58.5%,49.2%,40.8%,38%,65.2%,36.6%
O=c1[nH]cnc2c1ccn2C1OC(CO)C(O)C1O (stereo not given),81.4%,75.1%,64.6%,76.5%,49.4%,8.49% (active),61%,84.4%,58.9%,66.8%,18.4%,65.4%,81.3%,45.3%,43.1%,76%,69.2%,80.4%,86.2%,55.9%
